# Measurements: ChEMBL document CHEMBL5606458, “ASAP - ZIKV NS2B-NS3 protease fluorescence single point” (2024)
# About 160 (5.9%) of roughly 2,700 compounds showed an effect of 50% or more. For the sample, strong results were picked, then their nearest neighbours and some compounds at random.
# Molecular target: Nonstructural protein 3 (Zika virus) (UniProt A0A024AXB9)
# Sequence (A0A024AXB9 as listed by the source): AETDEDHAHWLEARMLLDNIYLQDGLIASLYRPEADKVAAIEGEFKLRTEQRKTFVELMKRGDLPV
smiles,measurement,setting,value
CCn1ccnc(N(C)[C@@H](CO)Cc2c[nH]c3ccccc23)c1=O,inhibition,"PRVABC59, Concentration 49.5 uM, Number of replicates 2.0, Standard deviation 1.5047267855359387 %",5.63%
same,inhibition,"PRVABC59, Concentration 99.01 uM, Number of replicates 2.0, Standard deviation 0.8040526249565179 %",13%
same,inhibition,"PRVABC59, Concentration 198.0 uM, Number of replicates 2.0, Standard deviation 1.5605190977207197 %",25.3%
O[C@@H]1CN(Cc2c[nH]c3ccccc23)CC[C@@H]1c1ccccc1,inhibition,"PRVABC59, Concentration 49.5 uM, Number of replicates 2.0, Standard deviation 0.3811882362248968 %",52.4%
same,inhibition,"PRVABC59, Concentration 99.01 uM, Number of replicates 2.0, Standard deviation 0.3137721603955992 %",68%
same,inhibition,"PRVABC59, Concentration 198.0 uM, Number of replicates 2.0, Standard deviation 0.1218792449994391 %",78.3%
c1cc(CN2CCC(c3c[nH]c4ncccc34)CC2)c2[nH]ccc2c1,inhibition,"PRVABC59, Concentration 49.5 uM, Number of replicates 2.0, Standard deviation 0.810920201040277 %",22.9%
same,inhibition,"PRVABC59, Concentration 99.01 uM, Number of replicates 2.0, Standard deviation 0.8653267248460199 %",30.1%
same,inhibition,"PRVABC59, Concentration 198.0 uM, Number of replicates 2.0, Standard deviation 1.207313671508752 %",32%
c1cnc2c(C3CCN(Cc4c[nH]c5ncccc45)CC3)c[nH]c2c1,inhibition,"PRVABC59, Concentration 49.5 uM, Number of replicates 2.0, Standard deviation 1.618110911749522 %",7.76%
same,inhibition,"PRVABC59, Concentration 99.01 uM, Number of replicates 2.0, Standard deviation 1.5506891039488269 %",16.5%
same,inhibition,"PRVABC59, Concentration 198.0 uM, Number of replicates 2.0, Standard deviation 1.1046722712184134 %",29.8%
N#C[C@H]1CCCN(Cc2c[nH]c3ccccc23)C1,inhibition,"PRVABC59, Concentration 49.5 uM, Number of replicates 2.0, Standard deviation 3.0443309311516127 %",3.62%
same,inhibition,"PRVABC59, Concentration 99.01 uM, Number of replicates 2.0, Standard deviation 5.606340240027709 %",5.66%
same,inhibition,"PRVABC59, Concentration 198.0 uM, Number of replicates 2.0, Standard deviation 2.4427254668079588 %",8.81%
c1ccc2c(CN3CCC(c4c[nH]c5ncccc45)CC3)c[nH]c2c1,inhibition,"PRVABC59, Concentration 49.5 uM, Number of replicates 2.0, Standard deviation 1.5803867849339672 %",58.2%
same,inhibition,"PRVABC59, Concentration 99.01 uM, Number of replicates 2.0, Standard deviation 1.538935865185685 %",72.5%
same,inhibition,"PRVABC59, Concentration 198.0 uM, Number of replicates 2.0, Standard deviation 1.43011742277759 %",82.3%
c1ccc2c(CN3CCC(c4c[nH]c5cccnc45)CC3)c[nH]c2c1,inhibition,"PRVABC59, Concentration 49.5 uM, Number of replicates 2.0, Standard deviation 1.80837898184189 %",63.8%
same,inhibition,"PRVABC59, Concentration 99.01 uM, Number of replicates 2.0, Standard deviation 1.3316731742493602 %",74.9%
same,inhibition,"PRVABC59, Concentration 198.0 uM, Number of replicates 2.0, Standard deviation 0.976733320927472 %",81.5%
C[C@@H](Cc1c[nH]c2ccccc12)N1CC[C@H](c2c[nH]c3ccccc23)C1,inhibition,"PRVABC59, Concentration 49.5 uM, Number of replicates 2.0, Standard deviation 2.440376707234144 %",29.4%
same,inhibition,"PRVABC59, Concentration 99.01 uM, Number of replicates 2.0, Standard deviation 1.7661943697547304 %",46%
same,inhibition,"PRVABC59, Concentration 198.0 uM, Number of replicates 2.0, Standard deviation 0.6921254310022592 %",60.4%
O[C@H]1CCCN(Cc2c[nH]c3ccccc23)C1,inhibition,"PRVABC59, Concentration 49.5 uM, Number of replicates 2.0, Standard deviation 18.69396289412785 %",21%
same,inhibition,"PRVABC59, Concentration 99.01 uM, Number of replicates 2.0, Standard deviation 0.9286103864725214 %",13.9%
same,inhibition,"PRVABC59, Concentration 198.0 uM, Number of replicates 2.0, Standard deviation 2.4132961769541357 %",24.7%
C[C@@H](Cc1c[nH]c2ccccc12)N1CC[C@H](n2ncc3ccccc32)C1,inhibition,"PRVABC59, Concentration 49.5 uM, Number of replicates 2.0, Standard deviation 0.39220306220212786 %",9.38%
same,inhibition,"PRVABC59, Concentration 99.01 uM, Number of replicates 2.0, Standard deviation 0.9766631885715499 %",10.3%
same,inhibition,"PRVABC59, Concentration 198.0 uM, Number of replicates 2.0, Standard deviation 1.7687599327172854 %",8.18%
C[C@@H](CO)N1CC[C@H](c2c[nH]c3ccccc23)C1,inhibition,"PRVABC59, Concentration 49.5 uM, Number of replicates 2.0, Standard deviation 2.959092091051968 %",-1.43%
same,inhibition,"PRVABC59, Concentration 99.01 uM, Number of replicates 2.0, Standard deviation 1.9403190167556676 %",0.816%
same,inhibition,"PRVABC59, Concentration 198.0 uM, Number of replicates 2.0, Standard deviation 2.4285693519175138 %",5.47%
O=C1NCc2ccccc2C12CCN(CCn1cc(-c3ccccc3)cn1)CC2,inhibition,"PRVABC59, Concentration 49.5 uM, Number of replicates 2.0, Standard deviation 2.8974171324862783 %",-1.24%
same,inhibition,"PRVABC59, Concentration 99.01 uM, Number of replicates 2.0, Standard deviation 3.3976160570541145 %",2.72%
same,inhibition,"PRVABC59, Concentration 198.0 uM, Number of replicates 2.0, Standard deviation 1.9883423160607387 %",8.7%
CCn1ccnc(N2CC[C@H](c3ccncc3)C2)c1=O,inhibition,"PRVABC59, Concentration 50.0 uM, Number of replicates 2.0, Standard deviation 13.086126440978003 %",15.5%
same,inhibition,"PRVABC59, Concentration 100.0 uM, Number of replicates 2.0, Standard deviation 1.9353273126054316 %",11.2%
same,inhibition,"PRVABC59, Concentration 200.0 uM, Number of replicates 2.0, Standard deviation 4.176368308171179 %",19%
Cc1nc([C@H]2CCCNC2)[nH]c1C(=O)Nc1ccccn1,inhibition,"PRVABC59, Concentration 49.5 uM, Number of replicates 2.0, Standard deviation 0.17090445918731104 %",8.49%
same,inhibition,"PRVABC59, Concentration 99.01 uM, Number of replicates 2.0, Standard deviation 0.26430592158490923 %",17.8%
same,inhibition,"PRVABC59, Concentration 198.0 uM, Number of replicates 2.0, Standard deviation 0.13314627771815937 %",30.2%
c1cnc2c(CN3CCC(c4c[nH]c5cccnc45)CC3)c[nH]c2c1,inhibition,"PRVABC59, Concentration 49.5 uM, Number of replicates 2.0, Standard deviation 0.7260748860651783 %",51.4%
same,inhibition,"PRVABC59, Concentration 99.01 uM, Number of replicates 2.0, Standard deviation 0.6197542344872328 %",66.3%
same,inhibition,"PRVABC59, Concentration 198.0 uM, Number of replicates 2.0, Standard deviation 0.45379950118904117 %",74.9%
CCn1ccc2cc(CN3CCC(c4c[nH]c5cccnc45)CC3)ccc21,inhibition,"PRVABC59, Concentration 49.5 uM, Number of replicates 2.0, Standard deviation 2.8809639300582925 %",3.93%
same,inhibition,"PRVABC59, Concentration 99.01 uM, Number of replicates 2.0, Standard deviation 1.8463057507050853 %",15.6%
same,inhibition,"PRVABC59, Concentration 198.0 uM, Number of replicates 2.0, Standard deviation 0.9205600012321524 %",34.4%
c1ccc2c(CN3CCC(c4c[nH]c5cccnc45)CC3)n[nH]c2c1,inhibition,"PRVABC59, Concentration 49.5 uM, Number of replicates 2.0, Standard deviation 0.6456276790258886 %",55.4%
same,inhibition,"PRVABC59, Concentration 99.01 uM, Number of replicates 2.0, Standard deviation 0.2001199802254866 %",70.2%
same,inhibition,"PRVABC59, Concentration 198.0 uM, Number of replicates 2.0, Standard deviation 0.3311541950710681 %",79.4%
c1ccc2c(CN3CC[C@H](c4c[nH]c5ccccc45)C3)c[nH]c2c1,inhibition,"PRVABC59, Concentration 50.0 uM, Number of replicates 2.0, Standard deviation 0.9766631885715499 %",20.3%
same,inhibition,"PRVABC59, Concentration 100.0 uM, Number of replicates 2.0, Standard deviation 0.28966551174652017 %",37.5%
same,inhibition,"PRVABC59, Concentration 200.0 uM, Number of replicates 2.0, Standard deviation 1.348359280162217 %",55.9%
c1ccc2c([C@H]3CCN(CC4CCOCC4)C3)c[nH]c2c1,inhibition,"PRVABC59, Concentration 49.5 uM, Number of replicates 2.0, Standard deviation 2.5997737280788282 %",6.89%
same,inhibition,"PRVABC59, Concentration 99.01 uM, Number of replicates 2.0, Standard deviation 3.698865419379611 %",11.8%
same,inhibition,"PRVABC59, Concentration 198.0 uM, Number of replicates 2.0, Standard deviation 1.139250220086327 %",22.2%
c1cc(CN2CCC(c3c[nH]c4cccnc34)CC2)c2cn[nH]c2c1,inhibition,"PRVABC59, Concentration 49.5 uM, Number of replicates 2.0, Standard deviation 0.9568639478402843 %",4.4%
same,inhibition,"PRVABC59, Concentration 99.01 uM, Number of replicates 2.0, Standard deviation 0.8012763277514082 %",10%
same,inhibition,"PRVABC59, Concentration 198.0 uM, Number of replicates 2.0, Standard deviation 3.635563550314553 %",17.8%
